The campaign covered roughly 5,500 compounds. About 2,000 (36%) were called active. Another 18% or so got no clear call; they are omitted. No stated cut-off is given here; in the data, active means normalized growth mostly below about 0.91 (no sharp cut-off); inconclusive means no clear call, values can overlap the other calls; inactive means mostly above about 0.92. This is one part of the list.
Test: chemical genetic growth profiling, strain panel (AID 1159580);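 further: tested at 20 µM; growth read once vehicle control cultures reached saturation at 30 °C; 1 = growth at the plate median or of vehicle wells; lower values mean less growth of the strain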
Conditions: S. cerevisiae deletion strains, growth OD

Measured: normalized growth

CN(C)CC[C@@H](c1ccc(Br)cc1)c1ccccn1
inactive: locus YAL040C, strain CLN3, hits give low values 1.05 | locus YCL061C, strain MRC1 (second series), hits give low values 0.993 | locus YDR363W, strain ESC2, hits give low values 0.97 | locus YER002W, strain NOP16, hits give low values 0.99 | locus YGR078C, strain PAC10, hits give low values 0.991 | locus YMR307W, strain GAS1, hits give low values 1.01 | locus YNL128W, strain TEP1, hits give low values 0.984 | locus YNL175C, strain NOP13, hits give low values 0.988 | locus YNL197C, strain WHI3, hits give low values 0.928 | locus YNL224C, strain SQS1, hits give low values 0.985 | locus YNL322C, strain KRE1, hits give low values 0.983 | locus YOR083W, strain WHI5 (second series), hits give low values 0.912 | locus YPL055C, strain LGE1, hits give low values 1

— PubChem BioAssay AID1159580 (chemical genetic matrix, 2015)
